HP1b chromo inh: HTS for Inhibitors of HP1-beta Chromodomain Interactions with Methylated Histone Tails. AlphaScreen HP1-beta / biotin-H3K9me3 peptide binding. Potency, µM (top dose mostly 114 µM), for the others: at the highest dose activity change, negative = inhibition, hits mostly inhibitors. Chromobox protein homolog 1 (Homo sapiens), P83916. 390,000 tested, 0.56% active. AID 540317, 2011; also: potency is read from the fitted curve at half-maximal effect; nearly all actives have a fitted effect of over 70% in size
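HP1-beta protein (50 nM final) preincubated 30 min at room temperature with biotinylated H3(1-18)K9me3 peptide (50 nM) in PBS pH 7.4, 0.01% Tween-20, then compound added for 30 min. AlphaScreen streptavidin donor/nickel chelate acceptor beads (10 ug/mL final), 30 min dark, luminescence read.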
JMJD2A Tudor: qHTS Assay for Inhibitors of JMJD2A-Tudor Domain | AlphaScreen JMJD2A-Tudor / H3K4me3 peptide binding | AID 504339, 2011 | 390,000 tested, 4.4% active | Potency, µM (titrated, usually from 114 µM), for inactives: at the highest dose activity change, negative = inhibition, actives largely listed as inhibitors; also: potency is read from the fitted curve at half-maximal effect; % is scaled to controls: 0 for no effect and ±100 for the full control effect; nearly all actives have a fitted effect of over 50% in size
Target sequence (O75164 whole entry, looked up, the tested form may be a part): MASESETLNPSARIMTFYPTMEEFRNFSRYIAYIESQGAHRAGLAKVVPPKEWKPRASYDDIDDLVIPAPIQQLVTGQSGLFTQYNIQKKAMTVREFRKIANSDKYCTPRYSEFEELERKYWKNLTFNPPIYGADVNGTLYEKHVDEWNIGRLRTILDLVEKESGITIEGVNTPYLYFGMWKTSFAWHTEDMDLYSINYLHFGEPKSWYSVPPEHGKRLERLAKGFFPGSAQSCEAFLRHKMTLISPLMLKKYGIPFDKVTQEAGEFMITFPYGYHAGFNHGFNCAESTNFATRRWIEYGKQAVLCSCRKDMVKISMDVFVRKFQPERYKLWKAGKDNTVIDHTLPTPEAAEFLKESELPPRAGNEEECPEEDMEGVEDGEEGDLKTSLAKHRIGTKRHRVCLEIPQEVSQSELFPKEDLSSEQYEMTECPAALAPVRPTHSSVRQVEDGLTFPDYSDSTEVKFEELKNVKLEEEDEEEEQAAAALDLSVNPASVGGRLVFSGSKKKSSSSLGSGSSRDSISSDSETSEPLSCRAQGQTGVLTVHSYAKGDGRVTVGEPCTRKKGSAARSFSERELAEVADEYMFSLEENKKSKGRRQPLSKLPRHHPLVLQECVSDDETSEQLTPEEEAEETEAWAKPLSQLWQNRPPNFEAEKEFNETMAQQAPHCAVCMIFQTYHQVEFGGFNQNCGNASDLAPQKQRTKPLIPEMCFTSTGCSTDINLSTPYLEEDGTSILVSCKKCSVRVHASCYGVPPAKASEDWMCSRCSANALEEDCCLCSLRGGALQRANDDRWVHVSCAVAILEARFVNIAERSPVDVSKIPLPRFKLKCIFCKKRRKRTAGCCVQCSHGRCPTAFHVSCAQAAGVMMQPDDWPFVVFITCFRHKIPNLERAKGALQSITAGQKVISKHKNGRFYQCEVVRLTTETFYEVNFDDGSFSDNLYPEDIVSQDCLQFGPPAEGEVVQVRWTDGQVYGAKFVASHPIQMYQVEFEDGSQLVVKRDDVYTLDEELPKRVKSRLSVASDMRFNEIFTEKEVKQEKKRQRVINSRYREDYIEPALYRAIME
G9a inh: qHTS Assay for Inhibitors of Histone Lysine Methyltransferase G9a; Histone-lysine N-methyltransferase EHMT2 (Homo sapiens), Q96KQ7; G9a H3K9 monomethylation, AlphaScreen, 2 h; Potency, µM (series often up to 102 µM), without a hit: at the highest dose activity, negative = inhibition, usual class: inhibitors; 350,000 tested, 8.8% active; also: potency is read from the fitted curve at half-maximal effect; % is scaled to controls: 0 for no effect and ±100 for the full control effect; nearly all actives have a fitted effect of over 75% in size
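G9a (20 nM) was preincubated 15 min with compound, then reacted 2 h at room temperature with 500 nM biotin-H3K9 peptide and 20 µM SAM. Monomethyl-H3K9 detected by AlphaScreen using anti-H3K9me1 antibody.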
PI5P4Ka inh: qHTS for Inhibitors of phosphatidylinositol 5-phosphate 4-kinase (PI5P4K); PI5P4Kalpha enzyme, ADP-Glo luminescence, 60 min; stronger effect = lower value; max response, %; 330,000 tested, 1.2% active; AID 652105, 2013; active = max response of -50% or lower; inconclusive = between -30% and -50%; inactive = -30% or higher; also: value at the top dose of about 77 µM; % is scaled to controls: 0 for no effect and ±100 for the full control effect
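Controls without substrate or without enzyme flank wells where PI5P4Kalpha converts substrate using 5 microM ATP (final). Incubation lasts 60 minutes at room temperature; ADP formed is read by ADP-Glo luminescence.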
BAZ2B inh: qHTS Assay for Inhibitors of BAZ2B; Bromodomain adjacent to zinc finger domain protein 2B (Homo sapiens), Q9UIF8; AlphaScreen BAZ2B-H3K14Ac peptide displacement; Potency, µM (series often up to 114 µM), inactives show at the highest dose activity change, negative = inhibition, hits mostly inhibitors; 360,000 tested, 4.4% active; also: potency is read from the fitted curve at half-maximal effect; % is scaled to controls: 0 for no effect and ±100 for the full control effect; nearly all actives have a fitted effect of over 60% in size
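Compounds, titrated to a top concentration of 110 uM, were incubated 30 min at room temperature with preformed BAZ2B/acetyl-K14 H3 peptide complex (50 nM each). Proximity signal was measured by AlphaScreen after 20 min with beads.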
L3MBTL1 block: qHTS Assay for the Inhibitors of L3MBTL1; 230,000 tested, 0.66% active; AlphaScreen L3MBTL1–H3K9me1 peptide binding; Potency, µM (titrated, usually from 57.1 µM), for the others: at the highest dose activity, negative = inhibition, most hits filed as inhibitors; AID 485360, 2010; also: potency is read from the fitted curve at half-maximal effect; % is scaled to controls: 0 for no effect and ±100 for the full control effect; nearly all actives have a fitted effect of over 60% in size
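L3MBTL1 50 nM + b-AHA-H3(1-15)K9me1 75 nM, 30 min RT; compound added, 30 min RT; streptavidin donor/Ni-chelate acceptor beads 10 ug/mL each final, 30 min RT dark; AlphaScreen read.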
* marks the source's active call; other numbers are inactive results; [ ] = dose if it differs, or a comment. Compounds with a hit are over-represented: about 11% of the library has one in this group of screens. Unless noted, calls follow the shape of the dose curve; as a rule, active = well fitted inhibition curve with a large enough effect; inconclusive = small, poorly fitted or top-dose-only effect; inactive = no such curve, though single readings can be large or run the other way.

Cc1ccc(NC(=O)Cn2cc(S(=O)(=O)N3CCCC3)c(S(=O)(=O)N3CCCC3)c2)cc1F was read as HP1b chromo inh 30%, JMJD2A Tudor -15%, G9a inh -27%[59 µM] and BAZ2B inh 11%[57.1 µM].
`O=C(CCc1c[nH]c2ccccc12)NCc1ccncc1` gave HP1b chromo inh 11%, JMJD2A Tudor -2%, G9a inh 50µM*, PI5P4Ka inh -2 and BAZ2B inh 0%.
For Cc1ccc(/C(O)=C2/C(=O)C(=O)N(CCCn3ccnc3)C2c2ccccn2)cc1 (stereo not given) the results were G9a inh 8%, BAZ2B inh -19% and L3MBTL1 block 9%.
For COC(CN(C(=O)CCl)C(C(=O)NC1CCCC(C)C1C)c1ccc(C)cc1)OC (stereo not given) the results were HP1b chromo inh 21%, JMJD2A Tudor -25%, G9a inh 50µM*, PI5P4Ka inh 0, BAZ2B inh -14% and L3MBTL1 block 13%.
Screening Cc1cc(Br)ccc1NC(=O)c1ccc(NS(=O)(=O)c2c(C)noc2C)cc1 returned HP1b chromo inh 19%, JMJD2A Tudor -17% and G9a inh inconclusive.
COC(=O)C1=C(C)N(Cc2ccccc2)C(=NCC(C)C)N[C@H]1c1cccc(C(F)(F)F)c1 was read as HP1b chromo inh 13%, JMJD2A Tudor 35µM*, PI5P4Ka inh 8 and L3MBTL1 block 12%.
Screening CN(C)C=Nc1nc2ccccc2nc1N1CCCC1 returned HP1b chromo inh 88%, JMJD2A Tudor 12%, G9a inh 45µM*, PI5P4Ka inh 0, BAZ2B inh 0% and L3MBTL1 block 0%[11.4 µM].
`Cc1nn(-c2ccccc2)c2c1cc1c(=O)[nH]c(=O)nc-1n2-c1cccc(C(F)(F)F)c1` gave HP1b chromo inh 36%, JMJD2A Tudor -8% and G9a inh -32%[59 µM].
Screening COc1ccc(C(NC(=O)c2cccnc2)c2cc(Cl)c3cccnc3c2O)cc1OC (stereo not given) returned HP1b chromo inh 57%, JMJD2A Tudor -22%, G9a inh 19%[0.501 µM], PI5P4Ka inh 13, BAZ2B inh inconclusive and L3MBTL1 block inconclusive.
`CCOC(=O)C1CCN(Cc2ccc(F)cc2)CC1` gave HP1b chromo inh inconclusive, JMJD2A Tudor 4µM*, G9a inh inconclusive, BAZ2B inh -34% and L3MBTL1 block -20%.
For CC(C)CCNC(=O)c1ccc2c(c1)nc1n2CCCCC1 the results were HP1b chromo inh 33%[57 µM], JMJD2A Tudor -18%, G9a inh -14%[59 µM] and BAZ2B inh 2%.
Screening O=C(c1cccc(F)c1)N1CCC[C@@]2(CCN(Cc3ccccc3)C2)C1 returned G9a inh 4%[12.7 µM].
For Nc1ccc(N2CCOCC2)c(S(=O)(=O)Nc2cc(Cl)ccc2Cl)c1 the results were HP1b chromo inh 2%, JMJD2A Tudor inconclusive, G9a inh 35µM*, PI5P4Ka inh inconclusive, BAZ2B inh -35% and L3MBTL1 block -22%.
CN(CC(O)COCc1ccccc1F)C1CCCCC1 (stereo not given) was read as HP1b chromo inh 30%, JMJD2A Tudor -10%, G9a inh 11%[12.7 µM], PI5P4Ka inh 4 and BAZ2B inh -1%.
Screening O=C(c1cccc(F)c1)N1CCC[C@@]2(CCN(c3ccccc3)C2)C1 returned G9a inh 6%[12.7 µM].
`COc1ccc(C2CC(=O)C3=C(C2)NC(C)=C(C#N)C3c2ccc(N(C)C)cc2)cc1` (stereo not given) gave HP1b chromo inh inconclusive, JMJD2A Tudor inconclusive, G9a inh 13µM*, PI5P4Ka inh 4, BAZ2B inh inconclusive and L3MBTL1 block inconclusive.
Cn1cnnc1SCC(=O)Nc1sc2c(c1C(N)=O)CCC2 was read as HP1b chromo inh inconclusive, JMJD2A Tudor 63µM*, G9a inh inconclusive, BAZ2B inh 50µM* and L3MBTL1 block inconclusive.
`O=C(O)c1ccc(N2Cc3ccccc3C2)cc1O` gave HP1b chromo inh 1%, JMJD2A Tudor inconclusive, G9a inh 8.9µM* and BAZ2B inh inconclusive.
`Cc1ccc(C)c(N2CCN(S(=O)(=O)c3ccc(-c4cc(C(F)(F)F)on4)s3)CC2)c1` gave HP1b chromo inh 23%, JMJD2A Tudor -15%, G9a inh 1%[59 µM] and BAZ2B inh 11%.
C(=N\Nc1nc(N2CCCCC2)nc(N2CCCCC2)n1)/c1c[nH]c2ccccc12 was read as HP1b chromo inh 6%, JMJD2A Tudor 35µM*, G9a inh inconclusive, PI5P4Ka inh 5, BAZ2B inh 40µM* and L3MBTL1 block inconclusive.
`C/C(=N/NC(=O)c1cc(O)c(O)c(O)c1)c1ccc([N+](=O)[O-])cc1` gave HP1b chromo inh inconclusive, JMJD2A Tudor 45µM*, G9a inh 7.1µM*, PI5P4Ka inh inconclusive, BAZ2B inh 40µM* and L3MBTL1 block 18µM*.
`O=[N+]([O-])c1cccc2c(S(=O)(=O)N3CCCCC3)cccc12` gave HP1b chromo inh inconclusive, JMJD2A Tudor inconclusive, G9a inh 56µM*, PI5P4Ka inh 0 and BAZ2B inh 71µM*.
Screening O=C1c2ccccc2-c2nnc(-c3ccccc3)cc21 returned HP1b chromo inh 18%, JMJD2A Tudor -28%, G9a inh 5%[0.501 µM], PI5P4Ka inh -11, BAZ2B inh inconclusive and L3MBTL1 block -9%.
Screening Cc1cc(N2CCN(c3ccc(C(F)(F)F)cc3[N+](=O)[O-])CC2)c2ccccc2n1 returned HP1b chromo inh -26%, JMJD2A Tudor 45µM*, PI5P4Ka inh 6, BAZ2B inh 25µM* and L3MBTL1 block -16%.
Screening CCc1ccc(C(=O)NC(Cc2c[nH]c3ccccc23)C(=O)OCC(=O)c2ccc(Br)cc2)cc1 (stereo not given) returned HP1b chromo inh 8%, JMJD2A Tudor -21%, G9a inh -26%[59 µM] and BAZ2B inh -10%.
CCCCNc1nc2c(c(=O)n(Cc3ccc(Cl)c(Cl)c3)c(=O)n2C)n1C was read as HP1b chromo inh 14%, JMJD2A Tudor inconclusive, G9a inh -43%[59 µM] and BAZ2B inh inconclusive.
For N#C/C(=C\c1ccc(N2CCOCC2)o1)C(=O)NCCc1ccccc1 the results were HP1b chromo inh 21%, JMJD2A Tudor -32%, G9a inh 32µM*, PI5P4Ka inh 9, BAZ2B inh -27% and L3MBTL1 block -11%.
For CC(=O)CNc1ccc(S(=O)(=O)N/N=C/c2ccccc2)cc1 the results were HP1b chromo inh 54%, JMJD2A Tudor -4%, G9a inh 6.3µM*, PI5P4Ka inh 10, BAZ2B inh -16% and L3MBTL1 block 2%.
COc1ccc(C)cc1NS(=O)(=O)c1cc(Br)cc2c1N(C(C)=O)C(C)C2 (stereo not given) was read as HP1b chromo inh 11%, JMJD2A Tudor -20%, G9a inh -29%[59 µM] and BAZ2B inh -9%.

Compound activity from PubChem.
